Source: PubChem BioAssay AID430 (Sanford-Burnham Center for Chemical Genomics, 2006)
The whole screen tested about 63,000 compounds, of which about 1,100 (1.7%) were called active. The full list was thinned out, with actives kept by preference. Potency and affinity values are given separately. A number with no mark means an inactive call. No stated cut-off is given here; in the data, active means cytotoxicity above about 50%; inactive means the rest.

Assay: cytotoxicity in HPDE-C7 cells, cell-based, fluorescence, HTS (AID 430);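 further: cells exposed to compound for 48 hours before viability readout; 0% = vehicle and 100% = reference cytotoxic drug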
Settings: HPDE-C7 pancreatic duct cells viability, at 10 µM, active compounds read high
For `COc1cc(C2Nc3cccc4cccc(c34)N2)cc(OC)c1OC(C)=O`, the cytotoxicity was 72.1% (active).
For `CC(=O)C1=C(C)NC(SCC(=O)c2ccc(Cl)c(Cl)c2)=C(C#N)C1c1ccco1` (stereo not drawn), the cytotoxicity was 75.6% (active).
`COc1cnn(-c2ccccc2)c(=O)c1N(C)C` showed a cytotoxicity of -1.2%.
For `CCC1C(O)=C(c2ccccn2)C(=N)N1c1ccccc1` (stereo not drawn), the cytotoxicity was 0.3%.
`N#Cc1c(N)oc(-c2ccccc2)c1-c1ccccc1` showed a cytotoxicity of -7.1%.
For `CC(CN1CCOCC1)OC(=O)c1ccc2c(c1)OCCO2` (stereo not drawn), the cytotoxicity was 4.5%.
Work on `Cc1cccc(CS(=O)(=O)Cc2ccc(C(=O)NCc3cccnc3)o2)c1` yielded a cytotoxicity of -7.1%.
For `O=C(CSc1nnnn1Cc1ccccc1)N1CCN(c2ccccc2)CC1`, the cytotoxicity was 7.7%.
Work on `CCC(=O)N1CCc2cc(S(=O)(=O)NCCN3CCC(C)CC3)ccc21` yielded a cytotoxicity of -1.8%.
With `COc1cccc(C(=O)Nc2nnc(-c3cccs3)o2)c1` the cytotoxicity was 22%.
Molecule `O=C(O)c1ccc(CNC(=O)c2ccc(Br)o2)cc1` has a cytotoxicity of 0.5%.
Molecule `O=C(Cc1cccs1)Nc1ccc(NC(=O)c2ccco2)cc1` has a cytotoxicity of -14.5%.
Work on `COCCCNC(=O)CN(Cc1ccc(Cl)cc1)S(C)(=O)=O` yielded a cytotoxicity of -2.6%.
For `Cc1cc(C)c2cc(C#N)c(SCC(=O)NCC3CCCO3)nc2c1` (stereo not drawn), the cytotoxicity was -15.1%.
`Cn1c(CNc2ccc(Cl)cc2)nc2ccccc21` showed a cytotoxicity of -13%.
Work on `O=C(CN1C(=O)CSC1=O)NCc1ccccc1` yielded a cytotoxicity of 8.1%.
For `C=CCNc1oc(Cc2cccc3ccccc23)nc1C#N`, the cytotoxicity was -12%.
Molecule `COC(=O)C1=CNC=C(C(=O)OC)C1c1ccc(C(=O)OC)cc1` has a cytotoxicity of 5.1%.
With `N#CC1=C(N)Oc2nc(-c3ccccc3)[nH]c2C1c1cccnc1` (stereo not drawn) the cytotoxicity was 3.4%.
Work on `CCOc1cccc(-c2nnc3n2N=C(c2cc(OC)ccc2OC)CS3)c1` yielded a cytotoxicity of 28.5%.
Work on `COc1ccc(CN(CC2CCCO2)S(=O)(=O)c2ccc(C(=O)O)cc2)cc1OC` (stereo not drawn) yielded a cytotoxicity of 8.1%.
For `COC(=O)c1ccc2c(c1)N(Cc1nc(-c3cccc(C)c3)oc1C)C(=O)C1CCCN21` (stereo not drawn), the cytotoxicity was 55.8% (active).
For `CCOC(=O)c1c(CN2CCCCC2C)oc2ccc(OC)cc12` (stereo not drawn), the cytotoxicity was 3.6%.
With `Oc1c(C(c2cccs2)N2CCN(c3ccccc3)CC2)sc2ncnn12` (stereo not drawn) the cytotoxicity was -10%.
In the case of `COc1ccc(Cl)cc1NC(=O)N1CCN(S(C)(=O)=O)CC1`, the cytotoxicity is reported as -6.5%.
Work on `CC(C)(C)c1cc(C(=S)N2CCN(CCO)CC2)cc(C(C)(C)C)c1O` yielded a cytotoxicity of -4.1%.
In the case of `CC1=C(C(=O)OC2CCCCC2)C(c2ccc(C)o2)C2=C(CCCC2=O)N1` (stereo not drawn), the cytotoxicity is reported as -7%.
In the case of `Cc1ccc(C(=O)CC(C(=O)O)n2ccc(C)n2)cc1` (stereo not drawn), the cytotoxicity is reported as 4%.
In the case of `COc1c(Br)cc(Br)cc1/C=N/n1c(C)nnc1C`, the cytotoxicity is reported as 2.9%.
For `O=C(O)CCCC(=O)Nc1nc(-c2ccccc2)cs1`, the cytotoxicity was 6.9%.
With `O=C1CC(=O)N(Cc2cccs2)C(=O)N1` the cytotoxicity was -15.3%.
Work on `COc1cccc2sc(NC(=O)c3ccc(S(=O)(=O)N4CCOCC4)cc3)nc12` yielded a cytotoxicity of 2.8%.
Work on `O=C(Nc1ccccc1)OCCOc1ccccc1` yielded a cytotoxicity of -17.6%.
`Cc1ccc(NC(=O)Nc2ccc3c(c2)N(C)C(=O)CS3)nc1` gave a cytotoxicity of -4.8%.
In the case of `O=C(Cn1cc2c(n1)CCCC2)NC1CCCCCC1`, the cytotoxicity is reported as -9.2%.
In the case of `CCN(C(=O)c1ccc(C(C)(C)C)cc1)c1nnc(Cn2nnc3ccccc32)s1`, the cytotoxicity is reported as 81.9% (active).
In the case of `CS(=O)(=O)Nc1cccc2cccnc12`, the cytotoxicity is reported as 6.6%.
With `COc1cccc(NC(=O)CSC2=C(C#N)C(c3ccco3)C3=C(CCCC3=O)N2)c1` (stereo not drawn) the cytotoxicity was 22.1%.
With `CCC(Sc1nc2cc3c(cc2c(=O)n1Cc1ccco1)OCO3)C(=O)Nc1ccccc1OC` (stereo not drawn) the cytotoxicity was -11.3%.
Molecule `CN(CCc1ccccn1)Cc1ccc(Cl)cc1Cl` has a cytotoxicity of 3.3%.
Work on `O=C(C1CCN(S(=O)(=O)c2ccc(Br)s2)CC1)N1CCc2ccccc21` yielded a cytotoxicity of 10.9%.
In the case of `O=C1CC(c2ccc(F)cc2)Cc2nc(N3CCN(c4ccccc4)CC3)ncc21` (stereo not drawn), the cytotoxicity is reported as 4.6%.
`CSc1nc(-c2ccco2)nn1C(=O)c1ccco1` showed a cytotoxicity of -12.1%.
For `COc1cccc(OCC(O)CN2CCC(C)CC2)c1` (stereo not drawn), the cytotoxicity was 0.1%.
Molecule `Clc1ccc(-n2ncc3c(NCc4ccco4)ncnc32)cc1` has a cytotoxicity of 17.4%.
With `CC1(C)CC(=O)C(C(C2=C(O)CC(C)(C)CC2=O)c2cccc(O)c2)C(=O)C1` (stereo not drawn) the cytotoxicity was 10.5%.
Work on `CCOC(=O)CCc1nn(C)c(=O)c2ccccc12` yielded a cytotoxicity of -11.1%.
`O=C(O)CCCC(=O)Nc1ccccc1Br` showed a cytotoxicity of 5.7%.
In the case of `CC(=O)C(C(C)=O)c1c(Cl)c(O)c(O)c2c(C(=O)c3ccccc3)coc12`, the cytotoxicity is reported as 82.2% (active).
`O=S1(=O)N=C(Nc2nc3c(s2)CCCC3)c2ccccc21` showed a cytotoxicity of -10%.
Molecule `Cc1noc(C)c1COC(=O)c1ccc2c(c1)OCCO2` has a cytotoxicity of 4.3%.
For `Cc1cc(-c2cc(-c3ccc(Cl)cc3)nc(N)c2C#N)co1`, the cytotoxicity was 77.8% (active).
With `COCCNc1oc(-c2ccccc2Cl)nc1C#N` the cytotoxicity was -6%.
For `CCOC(=O)c1ccccc1NC(=O)COC`, the cytotoxicity was -3.8%.
In the case of `O=C(c1cc2nc(-c3ccco3)cc(C(F)(F)F)n2n1)N1CCN(c2ccccc2)CC1`, the cytotoxicity is reported as -3%.
Molecule `CCOC(=O)c1sc(NC(=O)CCSC)nc1C` has a cytotoxicity of 26.2%.
In the case of `Nn1c(Nc2ccccc2)nc2sc3c(c2c1=O)CCC3`, the cytotoxicity is reported as 57.6% (active).
Work on `COc1ccccc1N1CC(O)=C(c2nc3ccccc3c(=O)[nH]2)C1=N` yielded a cytotoxicity of 26.8%.
Molecule `Cc1occc1C(=O)Nc1cccnc1` has a cytotoxicity of -15.1%.
With `S=C1SCN(CCN2CCOCC2)CN1Cc1ccccc1` the cytotoxicity was 60.6% (active).
With `CC(=O)c1cccc(NC(=O)c2ccc(NS(C)(=O)=O)cc2)c1` the cytotoxicity was 17.5%.
In the case of `CC(C)c1ccc(O)c(N)c1`, the cytotoxicity is reported as 6.8%.
`COC(=O)Cc1cc(=O)n2[nH]c(C)nc2n1` gave a cytotoxicity of -15.9%.
Work on `c1cn2c(NC3CCCC3)c(-c3ccc(N4CCOCC4)cc3)nc2cn1` yielded a cytotoxicity of 2.8%.
Molecule `O=C(Nc1ccc(N2CCN(C(=O)c3ccccc3)CC2)cc1)c1ccc(Br)o1` has a cytotoxicity of -3.2%.
`Cc1cccc(OCCCCCNCCO)c1` gave a cytotoxicity of 9.6%.
Work on `COc1ccc(Cl)cc1NC(=O)C1CCCN(S(=O)(=O)c2cccc3nonc23)C1` (stereo not drawn) yielded a cytotoxicity of -12.6%.
With `CCCCCCOC(=O)C(C#N)c1nc2ccccc2nc1N1CCN(C)CC1` (stereo not drawn) the cytotoxicity was 64.2% (active).
For `CC(C)NC(=O)c1cnc(N2CCN(c3ccccn3)CC2)c2ccccc12`, the cytotoxicity was -9.4%.
`Cc1cc(SCNC(=O)c2ccccc2)ncn1` gave a cytotoxicity of -13%.
With `O=C(Oc1ccc(Br)cc1)C1CC(=O)N(c2ccc(F)cc2)C1` (stereo not drawn) the cytotoxicity was -2.4%.
In the case of `COC(=O)CS(=O)(=O)c1nnc([C@H](Cc2ccccc2)NC(=O)OC(C)(C)C)o1`, the cytotoxicity is reported as -7.1%.
In the case of `CN1CCN(S(=O)(=O)c2ccc3c4c(cccc24)C(=O)N3)CC1`, the cytotoxicity is reported as 5.6%.
In the case of `CCS(=O)(=O)N1Cc2ccccc2CC1C(=O)Nc1nc2ccccc2[nH]1` (stereo not drawn), the cytotoxicity is reported as 6.5%.
With `CCOc1ccccc1NC(=O)CN(c1ccc(C)cc1)S(=O)(=O)c1c(C)n[nH]c1C` the cytotoxicity was 52.3% (active).
Work on `COCCCNC(=O)c1ccc(N2CCCC2)c(NS(=O)(=O)c2ccc(C)cc2)c1` yielded a cytotoxicity of -13.4%.
`CC(C)C[C@H](N)c1nnc(S(=O)(=O)Cc2cccc(F)c2)o1` gave a cytotoxicity of 19%.
With `CCOC(=O)c1ccc(Oc2cc(C)nc(SC)n2)cc1` the cytotoxicity was 50.9% (active).
Work on `O=C1CSC(=S)N1c1cccnc1` yielded a cytotoxicity of -9.7%.
Molecule `CCOc1ccccc1OCCCCN1CCCC1` has a cytotoxicity of 3%.
Molecule `O=C(Nc1nnc(C2CCCCC2)s1)c1ccc(Br)s1` has a cytotoxicity of 7%.
With `Cc1ccc2c(c1)-c1c(ssc1=S)C(C)(C)N2C(=O)CSc1nncn1C` the cytotoxicity was -1.2%.
In the case of `Cn1c(C(=O)NC2CCCC2)cc2c(=O)n(C)c3ccccc3c21`, the cytotoxicity is reported as 3.5%.
`Cc1ccc2nc3sc(C(=O)N4CCOCC4)c(N)c3cc2c1` gave a cytotoxicity of 2.9%.
`COc1cc(C2Nc3cccc4cccc(c34)N2)ccc1OC(C)=O` showed a cytotoxicity of 41.1%.
With `COc1ccc(CNC(=O)C2COc3ccccc3O2)c(OC)c1` (stereo not drawn) the cytotoxicity was -4.4%.
In the case of `O=C(c1cc(-c2cccs2)on1)N1CCN(c2ccc(F)cc2)CC1`, the cytotoxicity is reported as 11.3%.
Work on `CCOC(=O)c1c(C)[nH]c(C(=O)Cn2c(=O)c3c(ncn3CC)n(Cc3ccccc3)c2=O)c1C` yielded a cytotoxicity of 4.9%.
Work on `Fc1ccc(C2=Nn3c(nnc3-c3n[nH]c4c3CCC4)SC2)cc1` yielded a cytotoxicity of 0.5%.
`Cc1ccc(NS(=O)(=O)c2cccc(C(=O)Nc3cc(C)on3)c2)cc1` gave a cytotoxicity of -4.8%.
With `CCOC(=O)c1ccc(NC(=O)N2CCN(S(C)(=O)=O)CC2)cc1` the cytotoxicity was -1.4%.
With `COc1ccc(-c2cnc(SCC(=O)Nc3ccc4c(c3)OCO4)n2Cc2ccco2)cc1` the cytotoxicity was 5%.
Molecule `CSC1=C(C#N)C2(CCCC2)C(C#N)=C(N)N1` has a cytotoxicity of 22.6%.
With `O=C1C(=C2CCCCC2)SC(=S)N1Cc1ccco1` the cytotoxicity was 60.9% (active).
For `Cc1ccc(CCNC(=O)NC(C)(C)C)cc1`, the cytotoxicity was -6.5%.
`CC(C)c1ccc(Nc2nc(NCc3ccco3)nc(N3CCOCC3)n2)cc1` showed a cytotoxicity of 27.5%.
With `CC(C)Oc1ccc(NC(=O)Oc2ccccc2)cc1` the cytotoxicity was 4.8%.
Work on `CCN(CC)C(=O)CSC1=C(C#N)C(c2ccco2)C(C(=O)OCCOC)=C(C)N1` (stereo not drawn) yielded a cytotoxicity of -11%.
